Test results as given in the supplement of paper PMC3545927.
The other results are listed elsewhere or left out. The true hit rate is not given.

Biological target: furin, P09958
Test: furin cleavage Z-score vs untreated control; higher = more cleavage, active = 3.5 or more, inactive = 1 or less, 8 variable residues between constant flanks
Method in brief: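 Furin cleavage was scored on 8-mer peptides joined to a cDNA oligonucleotide and bound to magnetic beads at the N-terminus. Digestion with purified furin (1:10 enzyme:substrate, 0.01 ml, 50 mM HEPES pH 7.5, CaCl2, NaCl) lasted 7.5, 15 or 30 min. Freed DNA was tagged with adapters by PCR, sequenced and counted; the cleavage Z-score is the lowess-adjusted log count versus furin-free reactions, scaled by median absolute deviation.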

Chain of furin, P09958 (P09958 whole entry): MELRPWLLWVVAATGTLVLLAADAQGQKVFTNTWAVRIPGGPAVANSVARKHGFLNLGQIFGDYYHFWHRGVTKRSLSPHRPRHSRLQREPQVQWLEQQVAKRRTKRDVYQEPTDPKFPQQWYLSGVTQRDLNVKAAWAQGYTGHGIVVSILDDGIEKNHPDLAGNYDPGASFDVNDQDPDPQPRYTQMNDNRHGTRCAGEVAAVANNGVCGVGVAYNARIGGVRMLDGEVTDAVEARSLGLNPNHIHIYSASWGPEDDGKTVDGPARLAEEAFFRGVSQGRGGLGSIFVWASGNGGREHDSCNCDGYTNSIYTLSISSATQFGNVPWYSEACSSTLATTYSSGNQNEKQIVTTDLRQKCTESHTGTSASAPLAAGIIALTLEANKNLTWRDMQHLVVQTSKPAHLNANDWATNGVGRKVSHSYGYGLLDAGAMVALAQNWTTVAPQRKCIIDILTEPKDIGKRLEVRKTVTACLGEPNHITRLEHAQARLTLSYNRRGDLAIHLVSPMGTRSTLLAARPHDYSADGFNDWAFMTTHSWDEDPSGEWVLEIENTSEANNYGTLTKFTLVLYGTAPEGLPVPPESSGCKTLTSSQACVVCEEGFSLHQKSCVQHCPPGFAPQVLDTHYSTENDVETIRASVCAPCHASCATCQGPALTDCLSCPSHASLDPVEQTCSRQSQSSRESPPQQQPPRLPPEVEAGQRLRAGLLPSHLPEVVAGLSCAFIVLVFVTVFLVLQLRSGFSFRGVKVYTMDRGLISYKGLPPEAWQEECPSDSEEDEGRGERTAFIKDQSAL

| Sequence | furin cleavage Z-score (7.5 min) | furin cleavage Z-score (15 min) | furin cleavage Z-score (30 min) |
| --- | --- | --- | --- |
| CAEVVTSTWYAGNASASA [HC2249] | -1.56 (inactive) | -0.21 (inactive) | -0.098 (inactive) |
| CALKKRSYFGAGNASASA [FS-2870] | 0.606 (inactive) | 0.802 (inactive) | 1.4 |
| CAEVVNSTWVAGNASASA [HC138] | 0.467 (inactive) | -0.699 (inactive) | 1.06 |
| CALLSRPLRGAGNASASA [FS-1229] | -0.34 (inactive) | -0.208 (inactive) | -1.05 (inactive) |
| CAGAGRARRRAGNASASA [FS-995] | -0.00606 (inactive) | 2.14 | 1.07 |
| CALLSRKRRRAGNASASA [FS-1539] | 11.7 (active) | 12.2 (active) | 9.16 (active) |
| CALLSRKKREAGNASASA [FS-271] | 8.61 (active) | 6.86 (active) | 6.5 (active) |
| CAPPSREKKVAGNASASA [FS-1051] | -1.64 (inactive) | -0.193 (inactive) | 0.495 (inactive) |
| CADVNRLKREAGNASASA [FS-648] | 14.4 (active) | 13.9 (active) | 11.5 (active) |
| CAPPSRARRRAGNASASA [FS-73] | 5.98 (active) | 6.69 (active) | 6.77 (active) |
| CAWLEVVTSTAGNASASA [HC2268] | 0.509 (inactive) | 1.8 | 1.63 |
| CALLSPRGSRAGNASASA [HC209] | 0.623 (inactive) | -0.229 (inactive) | 0.325 (inactive) |
| CALLSRVRREAGNASASA [FS-1540] | 7.59 (active) | 6.32 (active) | 5.92 (active) |
| CAALWRVSAEAGNASASA [HC1201] | -1.28 (inactive) | -0.15 (inactive) | -1.16 (inactive) |
| CATKSRKKREAGNASASA [FS-1493] | 12.1 (active) | 10.8 (active) | 8.58 (active) |
| CALLSCLTVPAGNASASA [HC251] | -1.14 (inactive) | 0.458 (inactive) | -0.633 (inactive) |
| CALLFLLLADAGNASASA [HC521] | -0.353 (inactive) | -1.02 (inactive) | -2.28 (inactive) |
| CALLFRSNRDAGNASASA [FS-822] | 5.19 (active) | 4.77 (active) | 4.55 (active) |
| CALLSRRPRDAGNASASA [FS-611] | 10.2 (active) | 10.5 (active) | 8.78 (active) |
| CAFEECSQHLAGNASASA [HC1667] | 1.36 | 0.54 (inactive) | -0.544 (inactive) |
| CAHNSRKKREAGNASASA [FS-1340] | 11.8 (active) | 13.6 (active) | 9.48 (active) |
| CAFHYVTGMTAGNASASA [HC1210] | 0.168 (inactive) | -0.792 (inactive) | -0.653 (inactive) |
| CAGFGAYMSKAGNASASA [HC792] | 1.73 | -1.14 (inactive) | 1.32 |
| CARARRQLGTAGNASASA [FS-3184] | 4.41 (active) | 5.24 (active) | 4.88 (active) |
| CARKARALGTAGNASASA [FS-2034] | 7.98 (active) | 9.85 (active) | 7.74 (active) |
| CARKAKEEGTAGNASASA [FS-2957] | -0.545 (inactive) | 1.07 | -0.377 (inactive) |
| CAEVNCHRPSAGNASASA [HC2361] | 1.09 | 1.04 | -0.207 (inactive) |
| CAPFDLLDFNAGNASASA [CS3] | -0.762 (inactive) | -0.626 (inactive) | -1.52 (inactive) |
